According to PubChem BioAssay (NCI):
This is part of a sample that, as a whole, favours compounds with a hit. Of some 79,000 tested, about 15% had one in any assay. No stated cut-off is given here; in the data, active means growth inhibition above about 70%; inactive means the rest.

Key:
[1] = NCI Yeast Anticancer Drug Screen. Data for the rad50 strain (AID 155);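 further: 0% = growth of vehicle-only cultures of the same strain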; settings: S. cerevisiae rad50 strain growth inhibition; at 50.0 µM; active compounds read high
Procedure, shortened: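 Readout: growth inhibition relative to vehicle-treated cultures. Compound exposure was carried out in a genetically defined yeast strain deficient in DNA damage repair.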

[2] = NCI Yeast Anticancer Drug Screen. Data for the mec2-1 strain (AID 157); settings: S. cerevisiae mec2-1 strain, at 50.0 µM, active compounds read high
Procedure, shortened: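 Using mec2-1 yeast: add compound, measure growth, express inhibition versus vehicle-treated cultures.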

[3] = NCI Yeast Anticancer Drug Screen. Data for the sgs1 mgt1 strain (AID 161);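 further: 0% = growth of cultures given vehicle only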; settings: S. cerevisiae sgs1 mgt1 strain, at 50.0 µM, active compounds read high
Procedure, shortened: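 Compounds are added to genetically altered yeast, and growth is compared with cultures given vehicle alone to give percent inhibition.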

[4] = NCI Yeast Anticancer Drug Screen. Data for the cln2 rad14 strain (AID 165);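 further: 0% = growth equal to vehicle treated cultures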; settings: S. cerevisiae cln2 rad14 strain, at 50.0 µM, active compounds read high
Procedure, shortened: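 Yeast strain cln2 rad14, bearing defects in cell cycle control and DNA repair, serves as the test system; values reflect growth inhibition compared with vehicle.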

[5] = NCI Yeast Anticancer Drug Screen. Data for the bub3 strain (AID 167); settings: S. cerevisiae bub3 mutant strain, at 50.0 µM, active compounds read high
Procedure, shortened: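 Readout: yeast growth inhibition, expressed relative to vehicle-only wells. The test organism is a mutant strain from a panel with lesions in DNA repair or checkpoint genes.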

[6] = NCI Yeast Anticancer Drug Screen. Data for the mlh1 rad18 strain (AID 175); settings: S. cerevisiae mlh1 rad18 strain growth inhibition; at 50.0 µM; active compounds read high
Procedure, shortened: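 Steps: expose repair-defective yeast to compound; measure growth; express inhibition against vehicle-treated controls.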

Measured: growth inhibition

O=C1C(O)=C(c2ccccc2)C(=O)N1Cc1ccccc1
inactive: [1] 7.25% | [2] -4.7% | [3] 4.55% | [4] -39% | [5] 3.4% | [6] -6.6%

COc1ccc2c(=O)cc(-c3ccncc3)oc2c1OC
inactive: [1] 40.2% | [2] 7.8% | [3] -4.05% | [4] 2.3% | [5] -47% | [6] 31.2%

O=C(c1ccccc1)C(c1ccccc1)N(CCO)CCO (stereo not given)
inactive: [1] -9.8% | [2] -17.4% | [3] -2.85% | [4] -13.4% | [5] 20.6% | [6] -17.3%

O=C(CN1C(=O)c2ccccc2C1=O)Oc1ccccc1
inactive: [1] 1.8% | [2] -7.4% | [3] 1.1% | [4] -9.05% | [5] 16.4% | [6] -5.45%

C/C(=N/Nc1ccc([N+](=O)[O-])cc1[N+](=O)[O-])C(C)(C)C
inactive: [1] -3.05% | [2] -13.2% | [3] 0.35% | [4] 3.15% | [5] -8.75% | [6] -13.2%

O=c1cc2n(c(=O)n1-c1ccccc1)CCCC2
inactive: [1] 6.1% | [2] 6.6% | [3] 11.7% | [4] 12.2% | [5] -9.25% | [6] -6.8%

Cc1ccc(-c2cc(=O)c3cccc(CC(=O)O)c3o2)cc1
inactive: [1] 47.4% | [2] -38.9% | [3] -20.5% | [4] -3.45% | [5] -25.8% | [6] -1.2%

O=C(c1ccccc1)N1C(=S)N=C(Nc2ccccc2)C1=Nc1ccccc1
inactive: [1] -15.8% | [2] -27.1% | [3] -9.8% | [4] -30.3% | [5] -20.9% | [6] -35.9%

O=C1c2ccccc2C(=O)N1c1ccccc1Cl
inactive: [1] 4.45% | [2] -11% | [3] 27.8% | [4] -111% | [5] 39% | [6] 19.7%

CC(C)OP(=O)(c1ccccc1)c1ccc2c(c1)OCCOCCOCCOCCO2 (stereo not given)
inactive: [1] -3.05% | [2] -2.2% | [3] 0.75% | [4] 7.05% | [5] -2.1% | [6] 24.7%

Cc1cc(C(O)CCCc2ccccc2)cc(C)c1O (stereo not given)
inactive: [1] 37.6% | [2] 6.4% | [3] 3.7% | [4] 34.4% | [5] 42% | [6] 5.1%

CCCCCCCCCCCCCCCC/C(C)=C\C(=O)OC
inactive: [1] 3.8% | [2] 20.3% | [3] 22.9% | [4] -0.9% | [5] 28.9% | [6] 16.1%

O=C1CSC(c2ccc(C(F)(F)F)cc2)N1c1nncs1 (stereo not given)
inactive: [1] -1.2% | [2] -3.5% | [3] 29% | [4] -1.45% | [5] 12.6% | [6] 24.2%

COCc1cc(=O)c(OC)cn1CCO
inactive: [1] -40.5% | [2] -17.9% | [3] -25.9% | [4] -63.1% | [5] 0% | [6] -5.2%

CC(=O)Nc1ccc(S(=O)(=O)n2c(=O)oc3cc(Cl)ccc32)cc1
inactive: [1] 3.4% | [2] -2.6% | [3] 3.1% | [4] -2.4% | [5] 2.95% | [6] 13.5%

C[C@@H]1OC(=O)N2CCCC(=C3SCCCS3)C12 (stereo not given in full)
inactive: [1] 0.6% | [2] -0.05% | [3] -2.6% | [4] -25.1% | [5] 2.7% | [6] -12.2%

C/C(=C/c1c(C)c([N+](=O)[O-])c(C)c(C)c1[N+](=O)[O-])C(=O)O
inactive: [1] -3.3% | [2] 38.8% | [3] 14.7% | [4] 11.4% | [5] 30.9% | [6] 37%

COc1ccccc1NC(=O)CC(=O)N1N=C(N(c2ccccc2)c2ccccc2)CC1c1ccccc1 (stereo not given)
inactive: [1] 6.75% | [2] -1.1% | [3] -7.15% | [4] 9.8% | [5] 9.6% | [6] 23.1%

CC(=O)NC(Cc1cccc2ccccc12)C(=O)O (stereo not given)
inactive: [1] 0.55% | [2] -6.15% | [3] -0.05% | [4] -2% | [5] 2.6% | [6] -6.45%

CCOC(=O)N1CC2CCc3c(ccc4ccccc34)N2C1=O (stereo not given)
inactive: [1] -2.35% | [2] 10.5% | [3] -4.5% | [4] -3.6% | [5] 7.4% | [6] 14.2%
